JMJD2E inh = JMJD2E (human) inhibition; B2RXH2; JMJD2E catalytic domain, FDH-coupled NADH fluorescence (FDH is formaldehyde dehydrogenase); Potency, µM (top dose mostly 57.1 µM), for the others: at the top dose activity change, negative = inhibition, usual class: inhibitors; actives 1.6% (n = 230,000); AID 2147;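 note: potency is the fitted concentration of half-maximal effect; 0% = wells with enzyme and -100% = buffer wells without enzyme; nearly all actives have a fitted effect of over 50% in size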
Target sequence (B2RXH2 1-337 limits assumed): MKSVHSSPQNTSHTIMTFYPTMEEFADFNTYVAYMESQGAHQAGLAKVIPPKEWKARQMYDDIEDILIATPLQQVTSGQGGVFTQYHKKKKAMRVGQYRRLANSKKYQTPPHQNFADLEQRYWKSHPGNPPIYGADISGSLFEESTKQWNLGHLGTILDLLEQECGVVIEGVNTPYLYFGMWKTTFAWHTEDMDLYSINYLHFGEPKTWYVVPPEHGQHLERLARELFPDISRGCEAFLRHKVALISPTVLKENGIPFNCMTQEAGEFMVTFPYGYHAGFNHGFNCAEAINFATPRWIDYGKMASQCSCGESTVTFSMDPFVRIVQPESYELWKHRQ
HPGD block = inhibitors of human 15-hydroxyprostaglandin dehydrogenase (HPGD). P15428. purified HPGD, NADH fluorescence kinetic, PGE2 substrate. Potency, µM, inactives show at the top dose activity change, negative = inhibition, usual class: inhibitors. actives 4.3% (n = 150,000). AID 894; note: potency is the fitted concentration of half-maximal effect
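20 nM HPGD preincubated 15 min at room temperature with compound in 50 mM Tris-HCl pH 8, 0.01% Tween 20. Started with 1 mM NAD+ and 30 uM prostaglandin E2; NADH fluorescence (360/450 nm) read 5 times over 30-s intervals, last minus first.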
ALDH1A1 inh = blocks purified human ALDH1A1 activity | Potency, µM (top dose mostly 75.3 µM), without a hit: at the highest dose activity, negative = inhibition, most hits filed as inhibitors | Purified ALDH1A1, NADH fluorescence, propionaldehyde substrate | AID 1030 | P00352 | actives 7.3% (n = 220,000);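 note: potency is the fitted concentration of half-maximal effect; plate controls were no enzyme wells and a reference inhibitor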
PNC assembly inh = inhibitors of perinucleolar compartment assembly | actives 3.1% (n = 140,000) | PC3M PTB-GFP, PNC prevalence imaging, 16 h; active compounds read low | activity change (PNC), negative = inhibition, % at 10 µM;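 active = readout at or below -70, meaning at least 70% loss of cells showing the perinucleolar compartment, a nuclear body marking cancer cells; inconclusive = readout between -30 and a set limit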;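 note: plate controls were DMSO wells for no effect and camptothecin positive control wells for full effect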
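PC3M cells stably expressing PTB-GFP, 750–1000 cells/well, treated 16 h at 37 °C with compound (23 nl of library stock), in duplicate. After paraformaldehyde fixation and Hoechst stain, imaged at 20x; PNC prevalence scored by image analysis.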
* marks the source's active call; other numbers are inactive results; ? = inconclusive; nt = no result given; [ ] = another dose, or the depositor's remark. Most compounds without a hit are left out; they make up all but 11% or so of the library. Unless noted, calls come from the whole dose curve; as a rule, active = well fitted inhibition curve with a large enough effect (not every such curve was filed as active); inconclusive = small, poorly fitted or top-dose-only effect, or another doubt; inactive = no such curve, though single readings can be large or run the other way. Unless noted, % is set by controls: 0 for no effect and ±100 for the full control effect.

SMILES	JMJD2E inh	HPGD block	ALDH1A1 inh	PNC assembly inh
N#CCCNc1c(Cl)cc(Cl)cc1C(=O)O	-25%	-6%	8%	26
Cc1sc2ncnc(SCC(=O)N3CCCC3=O)c2c1C	4%	25µM*	0.1µM*	-97*
O=C(Cn1c2c(sc1=O)C1c3ccccc3OCC1CS2)Nc1ccc(Cl)c(Cl)c1 (centres undefined)	4%	-15%	25µM*	56
N#CC(C#N)=C(N)/C(C#N)=C/c1ccc(O)cc1	-12%	?	2.2µM*	nt
CNS(=O)(=O)c1ccc(NC(=S)Nc2ccc3c(c2)OCO3)cc1	2%	nt	5µM*	nt
Cc1cccc(OCC(=O)N/N=C\c2cc3c(cc2[N+](=O)[O-])OCO3)c1C	6%	-5%	7.9µM*	50
CCCc1nnc(NC(=O)c2c(O)c3c([nH]c2=O)CCCC3)s1	-8%	-11%	9%	-114*
CCc1c(C)nc2ncnn2c1Nc1ccc(C(C)=O)cc1	-2%	-20%	2%	-111*
NCC(O)C1CCCCCCC1 (centres undefined)	?	-14%	-11%	nt
Cc1ccccc1C1C(C#N)=C2N=C(N)c3c(sc4c3CCCCC4)N2C2=C1C(=O)CC(C)(C)C2 (centres undefined)	?	-5%	7.1µM*	87
N#Cc1cccc(CS(=O)(=O)c2nnnn2C2CCCCC2)c1	-6%	-10%	25µM*	nt
Cc1ccc(C)cc1	nt	-13%	-5%	nt
CS(=O)(=O)N(Cc1ccc(C(=O)NC2CCCCC2O)cc1)c1ccccc1 (centres undefined)	4%	-6%	4%	4
O=C(N/N=C/c1ccncc1)c1cccc(N/N=C/c2ccncc2)c1	-1%	nt	-7%	nt
O=C1N=c2ccccc2=C1c1c(O)n(-c2cccc(F)c2)[nH]c1=O	?	5.6µM*	25µM*	41
O=C(CCN1CCCCC1)Nc1ccc2c(c1)C(=O)c1ccc(NC(=O)CCN3CCCCC3)cc1C2=O	nt	-9%	?	nt
O=C(COC(=O)/C=C/C(=O)OCC(=O)NC12CC3CC(CC(C3)C1)C2)NC12CC3CC(CC(C3)C1)C2	2%	-18%	4µM*	7
CCOC(=O)/C(C#N)=C\c1cc(C)n(-c2ccccc2)c1C	-3%	-15%	?	?
CCOC(=O)c1c(C)oc(NC(=O)CCl)c1C(=O)OCC	6%	nt	3.5µM*	nt
O=C(Nc1ccc(N2C(=O)C3C4C=CC(C4)C3C2=O)cc1)Nc1cccnc1 (centres undefined)	-2%	18µM*	?	-25
CCOC(=O)N1CCN(C(=O)c2ccc3c(=O)n(CC4CCCO4)c(=S)[nH]c3c2)CC1 (centres undefined)	-2%	-5%	14µM*	-13
CC(C)c1ccc(/C=C/C(=O)NCc2ccc(S(N)(=O)=O)cc2)cc1	-4%	nt	28µM*	nt
CC1(C)Cc2c(C#N)c(N)sc(=S)c2CS1	?	-12%	7.1µM*	11
COC(=O)C1=C(C)NC(=O)/C1=C\c1cc(C)n(-c2ccc(F)cc2)c1C	20µM*	nt	-9%	nt
Cc1noc(C)c1-c1nc(N2CCOCC2)c2ccccc2n1	-6%	25µM*	?	nt
SMILES	JMJD2E inh	HPGD block	ALDH1A1 inh	PNC assembly inh
CN(CCc1ccc(Cl)c(Cl)c1)CC(O)COc1ccc(NS(C)(=O)=O)cc1 (centres undefined)	nt	nt	-4%	nt
CC(=O)N1CCC[C@H]1C(=O)O	-16%	nt	-4%	nt
O=c1c2ccccc2nc(-c2ccccc2)n1CCCn1ccnc1	10%	4%	12%	33
OCCNc1nc(-c2cccnc2)nc2ccccc12	-6%	?	25µM*	?
O=C(CCNC(=O)Cn1ccc2ccccc2c1=O)NCC1CCCC1c1ccccc1 (centres undefined)	?	nt	12%	nt
NCC(=O)NC1(C(=O)O)CCCC1	nt	-2%	-3%[13.5 µM]	nt
CC(=O)Nc1cccc(NC(=O)c2sc3ncn(CC(=O)N4CCCCC4)c(=O)c3c2C)c1	-4%	-27%	0.89µM*	-26
CCOc1ccc(C2/C(=C(\O)c3cccc(OC)c3)C(=O)C(=O)N2c2ccccn2)cc1OC (centres undefined)	-1%	nt	nt	nt
COc1ccc(NC(=O)c2ccccc2NS(C)(=O)=O)cc1OC	-3%	-16%	19%	?
